Compound activity from PubChem.
An excerpt weighted towards active compounds, which were near 3.8% of everything screened.
HT1080-NT tox = qHTS for induction of synthetic lethality in tumor cells producing 2HG: qHTS for the HT-1080-NT fibrosarcoma cell line; Potency, µM (titrated, usually from 46.1 µM), actives largely listed as cytotoxic; HT-1080-NT fibrosarcoma viability, CellTiter-Glo ATP luminescence, 48 h; hit rate 1.6% among 360,000;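 note: NT is the 2HG producing partner of a matched IDH1 knockdown line; nearly all actives have a fitted effect of over 55% in size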
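Viability of the 2HG-overproducing fibrosarcoma line after 48 hours of compound exposure at 37 degrees C was determined by luminescence with CellTiter-Glo, and concentration-effect curves were then fitted and categorized.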
ATXN viability = Viability Counterscreen for Primary qHTS for Inhibitors of ATXN expression; S2 cells (HEK-293 line with an ATXN2-luciferase reporter) viability, CellTiter-Fluor protease fluorescence, 24 h; Potency, µM (titrated, usually from 56.7 µM), usual class: cytotoxic; hit rate 0.49% among 400,000; note: nearly all actives have a fitted effect of over 40% in size
HT1080 IDH1KD tx = qHTS for induction of synthetic lethality in tumor cells producing 2HG: qHTS for the HT-1080-IDH1KD cell line. HT-1080 IDH1 knockdown viability, ATP luminescence, 48 h. Potency, µM (highest dose often 46.1 µM), hits mostly cytotoxic. hit rate 2% among 360,000. AID 686971, 2013
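Using the IDH1-knockdown HT-1080 line run in the same batch and compound series as the NT line, viability after 48 h at 37 °C was determined by CellTiter-Glo luminescence and expressed as % activity.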
HepG2 viability = qHTS for Inhibitors of TGF-b: Cytotox Counterscreen. hit rate 0.76% among 410,000. Potency, µM (doses to about 46.1 µM), hits mostly cytotoxic. HepG2 CAGA-GFP viability, ATP luminescence, 18 h
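HepG2 CAGA-GFP cells (1000/well, DMEM with 1% FBS) received compound, then TGF-beta at 500 pg/mL final, and were incubated 18 hours at 37 degrees C. Viability was read by CellTiter-Glo luminescence. Media-only wells were set as complete cell-killing and DMSO as no toxicity.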
ATXN2 expr inh = Primary qHTS for Inhibitors of ATXN expression; hit rate 0.72% among 360,000; HEK-293 ATXN2-luciferase reporter, luminescence, 24 h; Potency, µM (series often up to 57 µM), hits mostly inhibitors; AID 1745845, 2022; note: nearly all actives have a fitted effect of over 55% in size
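qHTS (up to 57 uM final) was run with 24 h compound exposure of reporter cells at 37 °C. Each well was multiplexed: SteadyGlo luminescence measured ATXN2-luciferase expression after a fluorogenic Gly-Phe-AFC viability readout (25 uM final).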
TGFb SMAD3 inh = qHTS for Inhibitors of TGF-b; HepG2 CAGA-GFP TGF-b/SMAD3 reporter, GFP fluorescence, 18 h; TGF-beta stimulated, 500 pg/mL final; Potency, µM (series often up to 46.1 µM), most hits filed as inhibitors; hit rate 1.2% among 410,000; AID 588855, 2011; note: nearly all actives have a fitted effect of over 65% in size
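Cell-based qHTS in HEPG2 carrying a CAGA-GFP Smad reporter; compounds added before 500 pg/mL final TGF-beta, 18 h incubation at 37 degrees C, GFP fluorescence quantified per cell by imaging cytometry.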
Large screens that a line does not name were inactive; ! = not confirmed by another sample. Calls come from the whole dose curve; as a rule, active = well fitted curve in the direction sought with a large enough effect; inconclusive = small, poorly fitted or top-dose-only effect, or another doubt; inactive = no such curve, though single readings can be large; an effect the other way counts as inactive or inconclusive.

CS(=O)(=O)c1ccc(C(=O)Nc2ccc(N3CCOCC3)cc2)c(Cl)c1	none
O=C(NC1CCCCCC1)c1ccc2c(c1)sc1nc(-c3ccc(F)cc3)cn12	none (no result: HT1080-NT tox, ATXN viability, HT1080 IDH1KD tx, ATXN2 expr inh)
O=C(NCCc1cccnc1)c1cc(COc2ccc(F)cc2F)on1	HT1080-NT tox inconclusive, HT1080 IDH1KD tx inconclusive (no result: ATXN2 expr inh)
CCS(=O)(=O)c1ccc(OC)c(C(=O)OC)c1	none (no result: HT1080-NT tox, HT1080 IDH1KD tx, HepG2 viability, TGFb SMAD3 inh)
CN(C)c1nc(N)nc(-c2cccnc2)n1	none
CN(C)CCn1c(NC(=O)c2ccc(Cl)cc2)nc2ccccc21	HT1080-NT tox inconclusive, HT1080 IDH1KD tx 11.2µM
NC(Cc1ccc(Cl)cc1)c1csc(Nc2nccc(C(F)(F)F)n2)n1 (configuration not stated)	HT1080-NT tox 16µM, HT1080 IDH1KD tx 23µM, ATXN2 expr inh inconclusive, TGFb SMAD3 inh inconclusive
CC(C)Cc1ccc(S(=O)(=O)N2CCC(c3ccncc3)CC2)cc1	ATXN viability inconclusive, ATXN2 expr inh 16µM, TGFb SMAD3 inh inconclusive (no result: HT1080-NT tox, HT1080 IDH1KD tx)
CN(C)CCC=C1c2ccccc2C=Cc2ccccc21	HT1080-NT tox inconclusive, ATXN viability inconclusive, HT1080 IDH1KD tx inconclusive, ATXN2 expr inh inconclusive
COc1cc2cc(C(=O)NC(C)c3cccc4ccccc34)c(N)nc2cc1OC (configuration not stated)	HT1080-NT tox 26µM, HT1080 IDH1KD tx 18µM, ATXN2 expr inh inconclusive (no result: HepG2 viability, TGFb SMAD3 inh)
CC(C)n1c(NCc2cc(Cl)ccc2O)nc2ccccc21	ATXN viability inconclusive, ATXN2 expr inh 28µM, TGFb SMAD3 inh inconclusive
COc1ccc(NC(=O)c2ccc(-c3ccc(-c4noc(C)n4)cc3C)cc2)cc1N1CCN(C)CC1	HT1080-NT tox 8.2µM, HT1080 IDH1KD tx 23.1µM, HepG2 viability 11.2µM!, ATXN2 expr inh inconclusive, TGFb SMAD3 inh 17.8µM (no result: ATXN viability)
CC1CCN(S(=O)(=O)c2nnc(NC(=O)c3cccc(Br)c3)s2)CC1	TGFb SMAD3 inh 4.47µM (no result: HT1080-NT tox, ATXN viability, HT1080 IDH1KD tx, ATXN2 expr inh)
COc1ccc(CCNC(=O)CCCn2c(=O)c3ccccc3n(Cc3cccc(Cl)c3)c2=O)cc1OC	ATXN2 expr inh inconclusive, TGFb SMAD3 inh 11µM (no result: HT1080-NT tox, ATXN viability, HT1080 IDH1KD tx)
CN(C)c1ccc(C2C=Cc3ccccc32)c2ccccc12 (configuration not stated)	none (no result: HT1080-NT tox, ATXN viability, HT1080 IDH1KD tx, ATXN2 expr inh)
CC(C)(C)c1ccc(S(=O)(=O)N2CCC(c3ccncc3)CC2)cc1	ATXN viability inconclusive, ATXN2 expr inh inconclusive, TGFb SMAD3 inh 2.8µM (no result: HT1080-NT tox, HT1080 IDH1KD tx)
COc1cc(C(=O)Nc2ccc(C)cc2)c2ccccc2n1	HT1080-NT tox inconclusive, ATXN viability inconclusive, HT1080 IDH1KD tx 0.52µM
COc1ccc(Cc2c(-c3ccc(F)cc3)nc3ccc(Br)cn23)c(C)c1	none
Nc1ncnc2c(C3OC(CO)C(O)C3O)c[nH]c12 (configuration not stated)	HT1080-NT tox 0.231µM, HT1080 IDH1KD tx 0.146µM, HepG2 viability 3.16µM, ATXN2 expr inh inconclusive (no result: ATXN viability)
CCCOC(=O)c1cccc(Nc2nc(-c3cccnc3)nc3ccccc23)c1	HT1080-NT tox 25.9µM, HT1080 IDH1KD tx inconclusive, HepG2 viability 15.8µM, ATXN2 expr inh inconclusive, TGFb SMAD3 inh 17.8µM (no result: ATXN viability)
CC(C)OCCCn1c(=O)c2ccccc2n2c(-c3ccc(F)cc3)nnc12	none (no result: HT1080-NT tox, HT1080 IDH1KD tx)
COc1cccc(C(C)(O)c2nc(-c3ccccc3C)cs2)c1 (configuration not stated)	HT1080-NT tox inconclusive, HT1080 IDH1KD tx inconclusive, TGFb SMAD3 inh inconclusive
COc1ccc(CN(C)C(=O)CCl)cc1	HT1080-NT tox inconclusive, ATXN viability inconclusive, HT1080 IDH1KD tx inconclusive (no result: ATXN2 expr inh)
Cc1ccc(Cl)c2sc(NC(=O)C3CC3)nc12	HepG2 viability 11µM, TGFb SMAD3 inh inconclusive
CCC(=O)N1CCc2cc(CNS(=O)(=O)c3ccccc3F)ccc21	none (no result: HT1080-NT tox, ATXN viability, HT1080 IDH1KD tx, ATXN2 expr inh)
CC1C(=O)N(Cc2cn(CC3CCCCC3)nn2)CCS(=O)(=O)N1Cc1ccc(-c2ccc(Cl)c(Cl)c2)cc1 (configuration not stated)	HT1080-NT tox inconclusive, ATXN viability inconclusive, TGFb SMAD3 inh inconclusive
COc1ccc(CCNC(=O)c2ccc(Cn3c(=O)c4ccccc4n(Cc4cccc(F)c4)c3=O)cc2)cc1OC	ATXN viability 28µM, ATXN2 expr inh inconclusive, TGFb SMAD3 inh inconclusive (no result: HT1080-NT tox, HT1080 IDH1KD tx)
CCOc1ccc(Oc2ccc(NS(=O)(=O)c3cc(C(=O)O)ccc3Cl)cc2)cc1	none
Cc1cc2c(cc(C(=O)OCC(=O)NCc3cccs3)n2C(C)C)o1	HT1080-NT tox 1µM, HT1080 IDH1KD tx inconclusive, TGFb SMAD3 inh inconclusive
COCCNc1nc(Nc2ccc(C)cc2C)c2sc(-c3ccccc3)cc2n1	HT1080-NT tox inconclusive, ATXN viability inconclusive, HT1080 IDH1KD tx inconclusive
CN(C)CCOC(=O)C1(c2ccccc2)CCCC1	none
COc1ccccc1/C=C/CN1CCCC(CO)(Cc2cccc(Cl)c2)C1 (configuration not stated)	HT1080-NT tox 26µM, HT1080 IDH1KD tx 16µM, ATXN2 expr inh inconclusive, TGFb SMAD3 inh inconclusive
NC(=O)c1nsc(C(=O)N(c2ccccc2F)C(C(=O)NCc2ccc(F)cc2)c2ccc(O)cc2)c1N (configuration not stated)	HT1080-NT tox 16µM, HT1080 IDH1KD tx inconclusive, ATXN2 expr inh inconclusive, TGFb SMAD3 inh inconclusive
C[C@H](CO)N1C[C@H](C)[C@@H](CN(C)Cc2ccc3c(c2)OCO3)Oc2c(NC(=O)C3CCCCC3)cccc2C1=O	ATXN viability inconclusive, TGFb SMAD3 inh inconclusive
